Over roughly 110,000 compounds, “z-score” has its median near -0.1; the highest 2% begin near 2. What follows is part of a selection rich in the highest values, with near analogues and random picks from the rest. Active and inactive are the calls of the source.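 Rule for the calls: active = z-score in the third read window above 3 or below -3; inactive = the rest.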
What follows are compounds tested against Metabotropic glutamate receptor 8 (Rattus norvegicus) (UniProt P70579) (assay: mGluR8 Gi/Go-coupled signaling modulation – cell-based, rat, thallium flux, HTS, primary screen (AID 488969)). Settings: HEK293 rat mGluR8, GIRK (G protein-gated inwardly rectifying potassium channel) thallium flux, FluoZin2; at 10 µM; stronger effect = higher value; submaximal glutamate (EC20) added with thallium.
Sequence of Metabotropic glutamate receptor 8 (Rattus norvegicus) (P70579 whole entry, looked up): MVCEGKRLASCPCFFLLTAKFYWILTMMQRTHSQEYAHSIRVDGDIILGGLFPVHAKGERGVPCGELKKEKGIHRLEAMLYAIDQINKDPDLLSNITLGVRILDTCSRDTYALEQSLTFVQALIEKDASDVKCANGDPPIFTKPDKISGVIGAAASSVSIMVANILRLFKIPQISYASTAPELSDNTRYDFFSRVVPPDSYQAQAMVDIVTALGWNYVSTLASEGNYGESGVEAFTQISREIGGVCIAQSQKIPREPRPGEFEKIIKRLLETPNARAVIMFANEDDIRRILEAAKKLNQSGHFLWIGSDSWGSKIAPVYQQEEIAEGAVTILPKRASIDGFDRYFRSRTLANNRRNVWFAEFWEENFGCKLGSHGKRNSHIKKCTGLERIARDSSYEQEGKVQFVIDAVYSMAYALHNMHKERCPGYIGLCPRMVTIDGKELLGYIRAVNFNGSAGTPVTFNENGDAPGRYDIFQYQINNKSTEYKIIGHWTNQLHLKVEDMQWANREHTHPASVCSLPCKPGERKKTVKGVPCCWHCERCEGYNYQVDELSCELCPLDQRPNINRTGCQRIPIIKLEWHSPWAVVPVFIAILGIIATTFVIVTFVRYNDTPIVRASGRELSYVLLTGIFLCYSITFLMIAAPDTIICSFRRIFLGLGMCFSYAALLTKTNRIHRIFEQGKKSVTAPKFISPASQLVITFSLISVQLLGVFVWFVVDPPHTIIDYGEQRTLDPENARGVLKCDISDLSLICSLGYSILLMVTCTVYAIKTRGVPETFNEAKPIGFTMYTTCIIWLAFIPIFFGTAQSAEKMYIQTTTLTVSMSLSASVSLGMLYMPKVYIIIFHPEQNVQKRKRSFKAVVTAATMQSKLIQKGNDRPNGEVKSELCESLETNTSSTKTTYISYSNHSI

Compound | z-score
O=C(CSc1nc2ccccc2c(=O)n1-c1ccccc1)N1CCCC1 | -0.689
Cc1cccc(OCC(=O)Nc2ccc(N3CCN(C(=O)c4ccccc4)CC3)cc2)c1 | -0.0735
CCSc1ncnc2sc3c(c12)CCC3 | -0.0891
CCOC(=O)C1[C@H]2C(=O)N(C(C)c3ccc(OC)cc3)C[C@]23C=C[C@H]1O3 (stereo partly specified) | 0.209
Cc1cc2ccccc2n2c(SCC(=O)N3CCc4ccccc4C3)nnc12 | 0.115
CN1CCN(/C=N/c2c(C#N)cnn2C)CC1 | 0.146
COc1cccc(OC)c1C(=O)NC(=S)N1CCN(c2ccc(C(F)(F)F)cc2[N+](=O)[O-])CC1 | 0.046
O=C(Nc1ccc2c(c1)OCO2)N1CCN(C(=O)C2CCCO2)CC1 (stereo unspecified) | 2.05
O=C(O)CCN1C(=O)/C(=C/c2ccc(-c3nc4ccccc4s3)o2)SC1=S | 1.83
O=C(Nc1nnc(-c2cccs2)o1)c1cccc(Oc2ccccc2)c1 | 14 (active)
CCN(CC)S(=O)(=O)c1ccc(C(=O)Nc2nnc(C(C)C)s2)cc1 | -0.2
CC1(C)CC2CC(C)(CN2C(=O)NC(=O)c2ccccc2)C1 (stereo unspecified) | -0.259
O=C(CCS(=O)(=O)c1ccccc1)Nc1nc2c(s1)COc1ccccc1-2 | -0.504
CC(C)(C)C(=O)/C=c1\[nH]c(=O)/c(=C\c2ccc(F)cc2)s1 | 5.06 (active)
Cn1c(=O)c2c(ncn2CC(=O)N/N=C/c2ccco2)n(C)c1=O | 1.59
CCCn1nc(C(=O)NCCN2CCOCC2)c2ccccc2c1=O | 0.608
Cc1occc1C(=O)OCC(=O)Nc1ccc(F)cc1 | 0.794
Fc1ccc(C(c2nnnn2Cc2ccco2)N2CCN(C3CCCCC3)CC2)cc1 (stereo unspecified) | 2.31
Cc1ccc(Nc2n[nH]c(C)c2[N+](=O)[O-])cc1C | 2.51

Compound | z-score
Cc1ccc(-c2c(C)n([O-])c3c([n+]2=O)CCCCC3)o1 | -0.48
CCC(=O)N1CCN(c2ccccc2NC(=O)COc2ccccc2Cl)CC1 | -1.24
CS(=O)(=O)N(CC(=O)N1CCN(c2ccccc2)CC1)c1cc(C(F)(F)F)ccc1Cl | -0.525
CSc1ccc(N2CCN(CCCNC(=O)Nc3ccccc3F)CC2)cc1 | 0.699
Cc1ccc(N(CC(=O)Nc2ccccc2C(=O)N2CCOCC2)S(C)(=O)=O)cc1 | 0.00258
CCOC(=O)Cc1c(C)nc2cc(-c3ccc(C)cc3)[nH]n2c1=O | 0.0804
CSCSC1=C(C#N)C(c2ccccc2Cl)C(C(C)=O)=C(C)N1 (stereo unspecified) | -2.68
COCCNC(=O)CCCCCn1c(=S)[nH]c2ccccc2c1=O | 1.77
COc1cccc2sc(Nc3nc(-c4cc5ccccc5oc4=O)cs3)nc12 | 0.111
O=C(Nc1ncccn1)c1cc([N+](=O)[O-])cc([N+](=O)[O-])c1 | -0.131
Nc1nnnn1/N=C/c1ccccc1OCc1ccccc1 | -0.208
Oc1ccccc1CNc1ccc(Br)cn1 | 5.86 (active)
Brc1ccc(-c2cn3ccccc3n2)s1 | -0.391
CCCNc1cc(C)c(C#N)c2nc3ccccc3n12 | -1.34
Brc1ccc(-c2cn3c(n2)CCc2ccc4cccnc4c2-3)cc1 | 0.098
NC(=O)/C=C\c1cn(-c2ccccc2)nc1-c1ccc2c(c1)OCCO2 | 2.14
Cc1[nH]n(-c2ccccc2)c(=O)c1C=Nc1cccc2cccnc12 | 0.652
S=c1[nH]nc(Cc2cccc3ccccc23)n1-c1ccccc1 | -0.324
Cc1cc(N/C=C\c2nnnn2-c2ccccc2)no1 | -0.374

Compound | z-score
O=C(CCc1ccccc1)NC(=S)Nc1cccc(Br)c1 | 0.0148
COc1ccc(S(=O)(=O)N2CCN(C(=O)c3ccco3)CC2)cc1OC | -0.51
O=C(/C=C/c1ccccc1)NC(NC(=S)Nc1ccc(Cl)cc1Cl)C(Cl)(Cl)Cl (stereo unspecified) | 0.717
Cc1ccc(C(=O)c2oc3ccccc3c2NC(=O)c2cc(-c3ccccc3O)n[nH]2)cc1 | 0.291
CCOC(=O)C1=C(CSc2nc(-c3ccccc3)ccc2C#N)OC(N)=C(C#N)C1c1cccnc1 (stereo unspecified) | -0.107
CCOC(=O)c1c(C)[nH]c(=S)c(C#N)c1-c1ccc(OC)cc1 | 0.501
CCOC(=O)c1c(C(F)(F)F)nc2ncccn12 | -0.534
OCCCc1nc2n(n1)C(c1cccs1)C=C(c1ccc(Br)cc1)N2 (stereo unspecified) | 5.08 (active)
COc1ccc(-c2nc(N)n(C(=O)c3ccc(C)cc3)n2)cc1 | 0.106
CSc1nnc(Nc2ccccc2C)s1 | -0.0316
CC(Oc1ccc(Cl)cc1)C(=O)N/N=C/c1ccsc1 (stereo unspecified) | 11.6 (active)
O=C(CSc1nc2ccccc2[nH]1)N=Nc1c(O)[nH]c2ccccc12 | -0.572
CCN1CCN(Cc2c(O)ccc3c(=O)c(-c4ccc(OC)c(OC)c4)c(C)oc23)CC1 | -0.348
COc1cc2nc(-c3ccc(Br)o3)oc(=O)c2cc1OC | -1.58
COc1ccc(NC2=NC(=S)N(c3cccc(C)c3)C23CCCCC3)cc1 | 1.22
CS(=O)(=O)c1ccc(Cl)c(S(=O)(=O)NCc2ccccc2)c1 | 0.117
CCOC(=O)N1CCN(C(=O)CSc2ncnc3ccccc23)CC1 | 3.04 (active)
C/C(=N\NC(N)=S)c1ccc(Cl)s1 | 2.19
